# Reference: PubChem BioAssay
# Activity calls are given as the source filed them.
# What was measured:
# [1] = test system: PRMT1 (protein arginine N-methyltransferase 1); experiment: PRMT1 binders on small-molecule microarrays, primary screen, biochemical, small-molecule microarray, 635 nm fluorescence (AID 1088); conditions: small-molecule microarray binding, higher = more signal;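 further: binding of Prmt1 protein to compounds spotted on small-molecule microarray slides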
# [2] = yeast growth modulation, basal conditions, primary screen, YJM789 clinical isolate, OD600, 24 h (AID 1089);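 further: growth of clinical yeast isolate S. cerevisiae YJM 789 seeded 1000 cells per well; test concentration not given here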; conditions: S. cerevisiae YJM789 growth, higher = more signal, called active from +8 up or from −8 down
# [3] = fission yeast growth modulation, primary screen, strain 972, OD600, 24 h, no modulator (AID 1090);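 further: basal condition with compound alone and no growth modifier present; test concentration not given here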; conditions: S. pombe 972 growth, higher = more signal, called active from +8 up or from −8 down
# [4] = S. cerevisiae growth modulation with rapamycin, primary screen, strain BY4716, OD600, 96 h (AID 1091); conditions: higher = more signal, called active from +8 up or from −8 down; further: test concentration not given here
# [5] = target: Torsin-1A-interacting protein 2 (Homo sapiens) (UniProt Q8NFQ8); experiment: LULL1 binders on small-molecule microarray, primary screen, cell lysate, human LULL1 lysate, 635/667 nm fluorescence (AID 1092); conditions: hLULL1 lysate binding, 635 nm fluorescence, higher = more signal;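 further: probe is lysate of COS7 cells overexpressing human LULL1; score merges per-feature 667 nm fluorescence with signal-to-noise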
# [6] = E. coli growth modulation, two-sided OD650, primary screen, E. coli filamentation project, strain DRC41, 24 h (AID 1093); conditions: OD650, 24 h, higher = more signal, called active from +8 up or from −8 down;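 further: MC1000 strain lacking acrAB efflux and sulA so SOS filamentation is blocked; test concentration not given here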
# [7] = small-molecule microarray binders of probe aLefty2, primary screen, biochemical, biotinylated probe, 635/667 nm fluorescence (AID 1094); conditions: higher = more signal;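 further: score merges spot fluorescence near 667 nm with spot signal-to-noise ratio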
# [8] = test system: Noggin (protein binding on small-molecule microarray); experiment: Noggin binders on small-molecule microarray, primary screen, biochemical, 635/667 nm fluorescence (AID 1095); conditions: 635 nm fluorescence, higher = more signal;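 further: score merges 667 nm feature fluorescence with signal to noise over triplicate slides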
# [9] = target: Neurogenic locus notch homolog protein 3 (Homo sapiens) (UniProt Q9UM47); experiment: NOTCH3 binders on small-molecule microarray, primary screen, biochemical, 635/667 nm fluorescence (AID 1096); conditions: NOTCH3 binding, 635 nm fluorescence, higher = more signal
# [10] = small-molecule microarray binders of probe aEGFR, primary screen, biochemical, biotinylated probe, 635/667 nm fluorescence (AID 1097); conditions: higher = more signal;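 further: probe is a biotinylated anti-EGFR antibody binding compounds printed on slides; score combines fluorescence near 667 nm and signal to noise of each spot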
# [11] = test system: Plasmodium falciparum Sir2 (PF13_0152, Sir2A); experiment: pfSir2 binders on small-molecule microarrays, primary screen, biochemical, small-molecule microarray, 635 nm fluorescence (AID 1098); conditions: small-molecule microarray binding, fluorescence 635 nm; higher = more signal;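 further: score merges spot fluorescence intensity with its signal-to-noise ratio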
# [12] = small-molecule microarray binders of probe aDKK1, primary screen, biochemical, biotinylated probe, 635/667 nm fluorescence (AID 1099); conditions: higher = more signal;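 further: score merges 667nm spot fluorescence with signal to noise across triplicate slides; reference of the scale not given here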
# [13] = small-molecule microarray binders of probe aCHRDL2, primary screen, biochemical, biotinylated probe, 635/667 nm fluorescence (AID 1100); conditions: higher = more signal
# [14] = splicing luciferase reporter signal modulators, primary screen, spliceosome inhibition project, cell-based, HEK293, splice +/- reporter (AID 1101); conditions: luminescence, 24 h, higher = more signal, called active from +8 up or from −8 down;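 further: HEK293 cells carrying a splicing-competent luciferase reporter gene; test concentration not given here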
# [15] = target: Fibroblast growth factor 10 (Homo sapiens) (UniProt O15520); experiment: FGF10 binders on small-molecule microarrays, primary screen, biochemical, small-molecule microarray, 635 nm fluorescence (AID 1102); conditions: FGF10 binding, fluorescence 635 nm, higher = more signal
# [16] = test system: glycogen synthase kinase-3 (GSK3A per assay name; protocol says GSK3B); experiment: GSK3 binders on small-molecule microarrays, primary screen, biochemical, small-molecule microarray, 635 nm fluorescence, GSK3A (AID 1103); conditions: small-molecule microarray binding, fluorescence 635 nm; higher = more signal; further: the record names both GSK3A and GSK3B
# [17] = target: Epidermal growth factor receptor (Homo sapiens) (UniProt P00533); experiment: EGFR binders on small-molecule microarrays, primary screen, biochemical, small-molecule microarray, 635 nm fluorescence (AID 1104); conditions: EGFR binding, higher = more signal;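 further: score merges 667 nm emission intensity with spot signal to noise over triplicate slides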
# [18] = target: Follistatin-related protein 3 (Homo sapiens) (UniProt O95633); experiment: FSTL3 binders on small-molecule microarrays, primary screen, biochemical, small-molecule microarray, 635 nm fluorescence (AID 1105); conditions: FSTL3 binding, higher = more signal;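 further: score merges emission near 667 nm and signal to noise per printed spot across three slides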
# [19] = target: Dickkopf-related protein 1 (Homo sapiens) (UniProt O94907); experiment: DKK1 binders on small-molecule microarrays, primary screen, biochemical, small-molecule microarray, 635 nm fluorescence scan (AID 1106); conditions: DKK1 binding, higher = more signal;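 further: score merges emission near 667 nm with signal to noise over three replicate slides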
# [20] = test system: Inhibin beta A chain (activin A); experiment: INHBA (activin A) binders on microarrays, primary screen, biochemical, small-molecule microarray, 635 nm fluorescence scan (AID 1107); conditions: small-molecule microarray binding, higher = more signal;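 further: mouse activin A protein probed at 4.33 µg/mL on printed slides; score merges bound-protein fluorescence near 667 nm with spot signal-to-noise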
# Chain of Neurogenic locus notch homolog protein 3 (Homo sapiens) (Q9UM47 whole entry, looked up): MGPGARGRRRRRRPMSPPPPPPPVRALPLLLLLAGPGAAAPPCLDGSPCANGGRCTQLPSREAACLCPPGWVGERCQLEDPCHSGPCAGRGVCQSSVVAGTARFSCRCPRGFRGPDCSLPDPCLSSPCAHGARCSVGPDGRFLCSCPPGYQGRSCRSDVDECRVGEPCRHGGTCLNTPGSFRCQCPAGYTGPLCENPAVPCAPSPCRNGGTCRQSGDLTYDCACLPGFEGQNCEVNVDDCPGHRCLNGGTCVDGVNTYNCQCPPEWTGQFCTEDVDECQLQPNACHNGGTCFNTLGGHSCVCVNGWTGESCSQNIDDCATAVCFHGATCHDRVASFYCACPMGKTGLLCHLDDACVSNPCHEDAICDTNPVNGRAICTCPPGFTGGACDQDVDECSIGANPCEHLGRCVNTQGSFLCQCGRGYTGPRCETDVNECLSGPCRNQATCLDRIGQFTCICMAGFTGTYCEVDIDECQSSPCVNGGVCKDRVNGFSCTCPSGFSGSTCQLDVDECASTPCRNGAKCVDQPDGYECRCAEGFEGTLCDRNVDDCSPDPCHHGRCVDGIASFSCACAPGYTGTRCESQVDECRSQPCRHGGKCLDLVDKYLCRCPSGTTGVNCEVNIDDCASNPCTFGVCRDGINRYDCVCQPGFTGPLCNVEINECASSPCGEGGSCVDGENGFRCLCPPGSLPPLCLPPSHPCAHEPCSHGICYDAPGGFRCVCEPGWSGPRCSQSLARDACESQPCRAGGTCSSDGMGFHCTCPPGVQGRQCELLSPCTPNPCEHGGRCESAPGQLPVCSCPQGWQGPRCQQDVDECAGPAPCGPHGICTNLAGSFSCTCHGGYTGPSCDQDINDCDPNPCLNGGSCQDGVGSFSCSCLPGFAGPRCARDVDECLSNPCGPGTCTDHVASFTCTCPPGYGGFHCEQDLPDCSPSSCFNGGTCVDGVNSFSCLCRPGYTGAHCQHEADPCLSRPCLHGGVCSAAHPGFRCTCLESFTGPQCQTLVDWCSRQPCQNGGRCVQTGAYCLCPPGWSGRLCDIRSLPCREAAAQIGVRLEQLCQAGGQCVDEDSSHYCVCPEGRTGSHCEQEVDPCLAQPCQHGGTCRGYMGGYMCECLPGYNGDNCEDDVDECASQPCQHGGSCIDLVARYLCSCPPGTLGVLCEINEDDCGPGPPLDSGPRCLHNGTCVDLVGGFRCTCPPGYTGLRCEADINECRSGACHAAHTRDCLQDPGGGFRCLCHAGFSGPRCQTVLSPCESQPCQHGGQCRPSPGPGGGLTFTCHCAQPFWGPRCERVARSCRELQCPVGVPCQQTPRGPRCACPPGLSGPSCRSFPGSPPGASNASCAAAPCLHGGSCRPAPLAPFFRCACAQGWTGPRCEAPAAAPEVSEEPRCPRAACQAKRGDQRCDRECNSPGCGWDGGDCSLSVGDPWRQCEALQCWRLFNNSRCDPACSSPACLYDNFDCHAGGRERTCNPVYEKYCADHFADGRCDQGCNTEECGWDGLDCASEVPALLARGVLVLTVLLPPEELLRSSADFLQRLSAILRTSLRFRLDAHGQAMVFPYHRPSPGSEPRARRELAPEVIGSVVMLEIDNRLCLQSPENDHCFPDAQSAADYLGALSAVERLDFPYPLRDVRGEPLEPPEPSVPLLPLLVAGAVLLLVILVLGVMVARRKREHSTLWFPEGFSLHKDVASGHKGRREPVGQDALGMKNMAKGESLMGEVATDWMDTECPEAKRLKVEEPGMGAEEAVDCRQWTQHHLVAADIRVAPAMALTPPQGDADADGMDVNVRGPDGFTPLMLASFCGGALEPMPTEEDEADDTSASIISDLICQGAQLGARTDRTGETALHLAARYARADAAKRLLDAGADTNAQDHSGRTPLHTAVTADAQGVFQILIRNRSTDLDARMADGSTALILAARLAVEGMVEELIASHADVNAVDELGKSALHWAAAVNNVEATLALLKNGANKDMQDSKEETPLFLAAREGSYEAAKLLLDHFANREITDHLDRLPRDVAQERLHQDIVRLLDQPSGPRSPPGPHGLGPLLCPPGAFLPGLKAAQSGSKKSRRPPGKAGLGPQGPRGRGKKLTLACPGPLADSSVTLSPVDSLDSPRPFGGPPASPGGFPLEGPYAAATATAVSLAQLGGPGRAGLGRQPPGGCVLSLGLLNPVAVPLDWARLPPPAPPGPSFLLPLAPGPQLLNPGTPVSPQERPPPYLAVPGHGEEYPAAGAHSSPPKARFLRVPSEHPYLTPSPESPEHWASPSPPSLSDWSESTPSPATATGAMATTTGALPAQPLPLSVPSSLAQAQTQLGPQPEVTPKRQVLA
# Chain of Torsin-1A-interacting protein 2 (Homo sapiens) (Q8NFQ8 whole entry, looked up): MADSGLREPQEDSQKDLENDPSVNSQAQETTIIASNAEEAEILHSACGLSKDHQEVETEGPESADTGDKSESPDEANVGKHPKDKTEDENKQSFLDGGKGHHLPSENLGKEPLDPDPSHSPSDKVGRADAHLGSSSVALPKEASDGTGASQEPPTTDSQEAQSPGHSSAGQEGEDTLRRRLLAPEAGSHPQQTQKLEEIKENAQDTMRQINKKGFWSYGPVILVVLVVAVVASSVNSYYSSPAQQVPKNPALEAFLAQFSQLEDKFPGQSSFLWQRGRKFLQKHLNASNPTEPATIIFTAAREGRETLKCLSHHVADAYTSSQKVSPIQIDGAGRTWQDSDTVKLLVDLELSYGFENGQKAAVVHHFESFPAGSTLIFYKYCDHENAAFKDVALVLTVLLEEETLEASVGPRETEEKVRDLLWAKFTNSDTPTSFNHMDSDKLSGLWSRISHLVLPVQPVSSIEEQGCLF
# Chain of Dickkopf-related protein 1 (Homo sapiens) (O94907 whole entry, looked up): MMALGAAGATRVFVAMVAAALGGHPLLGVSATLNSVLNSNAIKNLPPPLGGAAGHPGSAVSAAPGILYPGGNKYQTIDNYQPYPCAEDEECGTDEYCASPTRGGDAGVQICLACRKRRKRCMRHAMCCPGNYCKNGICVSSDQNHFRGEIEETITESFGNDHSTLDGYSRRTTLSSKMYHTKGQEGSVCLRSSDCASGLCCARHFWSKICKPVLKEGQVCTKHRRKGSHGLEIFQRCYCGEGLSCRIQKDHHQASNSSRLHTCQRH
# Chain of Fibroblast growth factor 10 (Homo sapiens) (O15520 whole entry, looked up): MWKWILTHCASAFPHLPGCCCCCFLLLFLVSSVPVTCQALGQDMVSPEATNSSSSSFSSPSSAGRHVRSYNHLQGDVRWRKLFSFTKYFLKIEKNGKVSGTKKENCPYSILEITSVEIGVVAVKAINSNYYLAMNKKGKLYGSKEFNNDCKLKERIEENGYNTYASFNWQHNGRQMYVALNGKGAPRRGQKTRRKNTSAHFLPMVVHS
# Chain of Follistatin-related protein 3 (Homo sapiens) (O95633 whole entry, looked up): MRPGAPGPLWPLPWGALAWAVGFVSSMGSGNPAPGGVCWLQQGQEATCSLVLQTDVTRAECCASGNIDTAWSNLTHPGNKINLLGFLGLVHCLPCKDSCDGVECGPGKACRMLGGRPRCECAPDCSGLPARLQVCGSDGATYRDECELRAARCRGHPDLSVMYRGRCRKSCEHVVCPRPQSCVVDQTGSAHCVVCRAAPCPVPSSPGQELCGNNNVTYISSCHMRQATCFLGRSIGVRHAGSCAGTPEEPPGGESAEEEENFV
# Chain of Epidermal growth factor receptor (Homo sapiens) (P00533 whole entry, looked up): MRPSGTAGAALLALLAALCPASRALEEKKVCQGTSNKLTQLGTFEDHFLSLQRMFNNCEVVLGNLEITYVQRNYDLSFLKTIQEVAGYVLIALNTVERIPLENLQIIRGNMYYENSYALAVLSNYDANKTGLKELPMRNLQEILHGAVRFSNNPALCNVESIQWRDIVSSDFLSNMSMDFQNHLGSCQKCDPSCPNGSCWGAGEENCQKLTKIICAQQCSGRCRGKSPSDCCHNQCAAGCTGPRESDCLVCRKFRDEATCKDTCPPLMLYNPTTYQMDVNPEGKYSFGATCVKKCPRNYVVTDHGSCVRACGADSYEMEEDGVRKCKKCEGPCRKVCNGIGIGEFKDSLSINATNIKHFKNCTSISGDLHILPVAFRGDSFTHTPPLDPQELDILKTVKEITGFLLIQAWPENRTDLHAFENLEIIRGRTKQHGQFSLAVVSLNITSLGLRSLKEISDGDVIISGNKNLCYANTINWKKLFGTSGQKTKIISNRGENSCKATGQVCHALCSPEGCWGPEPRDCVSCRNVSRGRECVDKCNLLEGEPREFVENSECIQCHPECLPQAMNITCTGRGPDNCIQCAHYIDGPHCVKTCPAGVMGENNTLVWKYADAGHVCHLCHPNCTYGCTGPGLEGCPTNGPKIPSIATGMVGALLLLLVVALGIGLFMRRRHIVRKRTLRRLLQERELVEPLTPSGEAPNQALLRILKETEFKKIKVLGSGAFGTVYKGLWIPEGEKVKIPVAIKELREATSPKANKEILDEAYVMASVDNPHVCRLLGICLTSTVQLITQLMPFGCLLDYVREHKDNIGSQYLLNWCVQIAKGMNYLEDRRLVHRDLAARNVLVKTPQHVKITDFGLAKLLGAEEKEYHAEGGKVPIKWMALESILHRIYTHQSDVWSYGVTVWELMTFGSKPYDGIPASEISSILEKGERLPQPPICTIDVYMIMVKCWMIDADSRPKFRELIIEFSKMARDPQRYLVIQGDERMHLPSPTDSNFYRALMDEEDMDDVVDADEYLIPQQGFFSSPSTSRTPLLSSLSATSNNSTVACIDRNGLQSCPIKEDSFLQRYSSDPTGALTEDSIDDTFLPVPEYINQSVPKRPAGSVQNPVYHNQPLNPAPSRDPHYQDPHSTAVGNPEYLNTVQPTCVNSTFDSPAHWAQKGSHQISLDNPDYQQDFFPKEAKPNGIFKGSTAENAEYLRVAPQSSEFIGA
SMILES,composite z-score [1],z-score [2],z-score [3],z-score [4],composite z-score [5],z-score [6],composite z-score [7],composite z-score [8],composite z-score [9],composite z-score [10],composite z-score [11],composite z-score [12],composite z-score [13],z-score [14],composite z-score [15],composite z-score [16],composite z-score [17],composite z-score [18],composite z-score [19],composite z-score [20]
CN(C)CCCC[C@@H]1NC(=O)[C@@H]2C[C@H](C(=O)O)[C@H](c3cccc(OCCO)c3)N2C1=O,0.212,0.15 (inactive),-0.595 (inactive),-0.273 (inactive),1.31,0.802 (inactive),-0.036,-0.0355,-0.0905,-0.203,1.25,-0.336,-0.165,0.0013 (inactive),-0.376,-0.461,-0.277,-0.306,0.333,-0.7
COc1ccc([Si](C)(C)[C@H]2[C@H](CC(=O)N3CCC[C@H]3CO)O[C@@]3(C(=O)N(Cc4ccc(N5CCC5=O)cc4)c4ccccc43)[C@@H]2C)cc1,1.54,-0.647 (inactive),-1.59 (inactive),-1.31 (inactive),2.42,0.13 (inactive),-0.197,1.65,1.07,-0.0578,1.49,-0.248,-0.567,-0.805 (inactive),1.34,1.29,0.838,1.41,0.774,-0.525
C=CCNC(=O)[C@H]1[C@@H]2C(=O)O[C@@H](c3ccccc3)[C@@H](c3ccccc3)N2[C@@H](c2ccc(OCCO)cc2)[C@]12C(=O)N(C(=O)OCCOC)c1ccc(C#Cc3ccc(OC)cc3)cc12,1.41,1.2 (inactive),0.927 (inactive),6.91 (inactive),2.47,2.63 (inactive),-0.0154,1.04,1.09,-0.0164,1.28,0.195,-0.0801,-0.957 (inactive),0.866,1.28,0.639,0.749,0.189,0.768
CCCCCCCCCCC(O)C1C=CC2C(=O)N(C)C(=O)C2N1Nc1cc(OC)c(OC)c(OC)c1 (stereo not given),-0.415,0.692 (inactive),0.134 (inactive),-1.17 (inactive),1.54,-1.74 (inactive),-0.161,-1.3,-0.713,-0.189,1.05,0.571,0.858,0.271 (inactive),-0.471,-1.29,-0.637,-1.29,-0.939,1.18
COC(=O)[C@@]1(Cc2ccc(F)cc2)[C@H]2c3cc(C(=O)N4CCCC4)n(C)c3C[C@H]2CN1C(=O)c1ccccc1,0.579,-0.42 (inactive),0.252 (inactive),-0.658 (inactive),3.25,0.508 (inactive),0.744,-0.662,0.405,-0.0259,1.24,0.874,1.22,-2.19 (inactive),0.549,0.128,-0.372,-0.296,-0.856,1.21
C=CCN1C(=O)[C@]2(O[C@H](CCO)[C@@H]([Si](C)(C)c3ccc(OC)cc3)[C@@H]2C)c2cc(NC(=O)c3ccc(OC)cc3)ccc21,1.5,0.405 (inactive),-1.91 (inactive),2.89 (inactive),0.739,0.577 (inactive),-0.166,1.62,0.924,-0.111,0.527,-0.19,-0.525,-2.1 (inactive),0.468,0.448,0.484,1.23,0.682,0.982
NCCCCCNC(=O)[C@H]1C[C@H]2C(=O)N[C@@H](Cc3ccccc3)C(=O)N2[C@H]1c1ccc(O)cc1,0.584,0.5 (inactive),-0.335 (inactive),-0.578 (inactive),1.92,0.0565 (inactive),0.887,0.521,0.423,0.151,1.16,1.42,0.937,0.195 (inactive),-0.0576,0.431,-0.381,0.275,0.224,1.39
CCOC(=O)C[C@H]1[C@H](OC(=O)c2ccccc2-c2ccccc2)[C@@H](NC(=O)c2ccc3ccccc3n2)c2cc(OCCCO)ccc2N1C(=O)c1ccccc1,1.01,1.2 (inactive),0.364 (inactive),1.61 (inactive),1.46,-0.943 (inactive),-0.149,0.54,0.797,-0.0084,0.459,-0.269,-0.46,-0.407 (inactive),0.526,0.45,0.575,0.581,0.499,0.0428
C=C(/C(=C/C[C@H](OC(=O)c1ccncc1)c1cccc(OCCO)c1)c1cnc2ccccc2c1)C(C)C,1.54,-25.3 (active),-20.3 (active),-4.3 (inactive),1.21,-0.315 (inactive),-0.115,1.85,1.07,-0.0578,0.411,-0.0011,0.454,-1.46 (inactive),1.47,1.18,0.539,1.51,0.739,1.68
C=C[C@@H](C)[C@H](O)c1ccc(OCCO)cc1,-0.365,0.217 (inactive),-0.297 (inactive),-0.0577 (inactive),1.14,-0.0261 (inactive),-0.225,-1.34,-0.743,-0.37,-0.112,-0.234,0.825,-0.474 (inactive),-1.57,-1.25,-2.14,-1.71,-1.5,-1.57
